Laboratory results as given in PubChem BioAssay AID1159580 (chemical genetic matrix, 2015).
About 2,000 (36%) of roughly 5,500 compounds were called active. Roughly 18% stayed inconclusive and do not appear here. No stated cut-off is given here; in the data, active means normalized growth mostly below about 0.91 (no sharp cut-off); inconclusive means no clear call, values can overlap the other calls; inactive means mostly above about 0.92. The list shows a part of the results.

Test: chemical genetic growth profiling, strain panel (AID 1159580);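 further: tested at 20 µM; growth read once vehicle control cultures reached saturation at 30 °C; 1 = growth at the plate median or of vehicle wells; lower values mean less growth of the strain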
Conditions: growth OD

Measured: normalized growth

CNC(=O)N(C)c1nnc(C(C)(C)C)s1
inactive: S. cerevisiae deletion strains, locus YJR075W, strain HOC1, hits give low values 1.02 | S. cerevisiae deletion strains, locus YKL009W, strain mrt4, hits give low values 1.04 | S. cerevisiae deletion strains, locus YKL068W, hits give low values 1.01 | S. cerevisiae deletion strains, locus YKL085W, strain MDH1 (second series), hits give low values 1.02 | S. cerevisiae deletion strains, locus YKL085W, strain MDH1, hits give low values 1.02 | S. cerevisiae deletion strains, locus YKL160W, strain elf1, hits give low values 0.992 | S. cerevisiae deletion strains, locus YKL190W, strain CNB1, hits give low values 1.01 | S. cerevisiae deletion strains, locus YKR001C, strain vps1, hits give low values 1.04 | S. cerevisiae deletion strains, locus YKR026C, strain gcn3, hits give low values 0.991 | S. cerevisiae deletion strains, locus YKR091W, strain srl3, hits give low values 0.974 | S. cerevisiae deletion strains, locus YLL001W, strain dnm1, hits give low values 0.988 | S. cerevisiae deletion strains, locus YLL026W, hits give low values 0.992 | S. cerevisiae deletion strains, locus YLL041C, strain sdh2, hits give low values 0.98 | S. cerevisiae deletion strains, locus YLR027C, strain aat2, hits give low values 0.973 | S. cerevisiae deletion strains, locus YLR039C, strain RIC1, hits give low values 1.07 | S. cerevisiae deletion strains, locus YLR058C, strain SHM2, hits give low values 1.01 | S. cerevisiae deletion strains, locus YLR102C, strain apc9, hits give low values 1.03 | S. cerevisiae deletion strains, locus YLR221C, strain rsa3, hits give low values 1.01 | S. cerevisiae deletion strains, locus YLR258W, strain gsy2, hits give low values 0.975 | S. cerevisiae deletion strains, locus YLR262C, strain YPT6 (second series), hits give low values 1.03 | S. cerevisiae deletion strains, locus YLR262C, strain YPT6, hits give low values 1.09 | S. cerevisiae deletion strains, locus YLR268W, strain sec22, hits give low values 1.02 | S. cerevisiae deletion strains, locus YLR320W, strain mms22, hits give low values 1.03 | S. cerevisiae deletion strains, locus YLR330W, strain CHS5, hits give low values 1.02 | S. cerevisiae deletion strains, locus YLR342W, strain FKS1 (second series), hits give low values 1.07 | S. cerevisiae deletion strains, locus YLR342W, strain FKS1, hits give low values 0.998 | S. cerevisiae deletion strains, locus YLR357W, strain rsc2, hits give low values 0.972 | S. cerevisiae deletion strains, locus YLR370C, strain arc18, hits give low values 0.983 | S. cerevisiae deletion strains, locus YLR371W, strain rom2, hits give low values 1.02 | S. cerevisiae deletion strains, locus YLR384C, strain iki3, hits give low values 1.01 | S. cerevisiae deletion strains, locus YLR418C, strain cdc73, hits give low values 1.09 | S. cerevisiae deletion strains, locus YML016C, strain PPZ1, hits give low values 1.01 | S. cerevisiae deletion strains, locus YML032C, strain rad52, hits give low values 1.01 | S. cerevisiae deletion strains, locus YML120C, strain ndi1, hits give low values 1.01 | S. cerevisiae deletion strains, locus YML124C, strain tub3, hits give low values 1.01 | S. cerevisiae deletion strains, locus YMR058W, strain fet3, hits give low values 0.977 | S. cerevisiae deletion strains, locus YMR078C, strain ctf18, hits give low values 1.02 | S. cerevisiae deletion strains, locus YMR125W, strain sto1, hits give low values 0.942 | S. cerevisiae deletion strains, locus YMR129W, hits give low values 0.998 | S. cerevisiae deletion strains, locus YMR205C, strain PFK2, hits give low values 0.969 | S. cerevisiae deletion strains, locus YMR223W, strain ubp8, hits give low values 1.02 | S. cerevisiae deletion strains, locus YMR231W, strain pep5, hits give low values 1.01 | S. cerevisiae deletion strains, locus YMR263W, strain SAP30, hits give low values 1.02 | S. cerevisiae deletion strains, locus YMR307W, strain GAS1, hits give low values 1.1 | S. cerevisiae deletion strains, locus YNL067W, strain RPL9B, hits give low values 1.02 | S. cerevisiae deletion strains, locus YNL071W, strain lat1, hits give low values 0.993 | S. cerevisiae deletion strains, locus YNL128W, strain TEP1, hits give low values 1.01 | S. cerevisiae deletion strains, locus YNL153C, strain GIM3, hits give low values 1.01 | S. cerevisiae deletion strains, locus YNL209W, strain ssb2, hits give low values 1.01 | S. cerevisiae deletion strains, locus YNL233W, strain BNI4, hits give low values 1.01 | S. cerevisiae deletion strains, locus YNL248C, strain rpa49, hits give low values 0.995 | S. cerevisiae deletion strains, locus YNL250W, strain rad50, hits give low values 1.02 | S. cerevisiae deletion strains, locus YNL271C, strain bni1, hits give low values 1.03 | S. cerevisiae deletion strains, locus YNL298W, strain CLA4, hits give low values 1.03 | S. cerevisiae deletion strains, locus YNL307C, strain MCK1, hits give low values 1.02 | S. cerevisiae deletion strains, locus YNL322C, strain KRE1 (second series), hits give low values 0.986 | S. cerevisiae deletion strains, locus YNL322C, strain KRE1, hits give low values 1.01 | S. cerevisiae deletion strains, locus YNR049C, strain mso1, hits give low values 0.974 | S. cerevisiae deletion strains, locus YNR052C, strain pop2, hits give low values 1.03 | S. cerevisiae deletion strains, locus YOL006C, strain TOP1, hits give low values 1.06 | S. cerevisiae deletion strains, locus YOL012C, strain htz1 1.29 | S. cerevisiae deletion strains, locus YOL147C, strain pex11, hits give low values 1.01 | S. cerevisiae deletion strains, locus YOR001W, strain rrp6, hits give low values 1.01 | S. cerevisiae deletion strains, locus YOR061W, strain CKA2, hits give low values 1.01 | S. cerevisiae deletion strains, locus YOR069W, strain VPS5, hits give low values 1 | S. cerevisiae deletion strains, locus YOR070C, strain gyp1, hits give low values 1 | S. cerevisiae deletion strains, locus YOR080W, strain dia2, hits give low values 0.998 | S. cerevisiae deletion strains, locus YOR083W, strain WHI5, hits give low values 0.991 | S. cerevisiae deletion strains, locus YOR106W, strain vam3, hits give low values 0.961 | S. cerevisiae deletion strains, locus YOR136W, strain idh2, hits give low values 1.01 | S. cerevisiae deletion strains, locus YOR144C, strain elg1, hits give low values 1.01 | S. cerevisiae deletion strains, locus YOR184W, strain ser1, hits give low values 1.04 | S. cerevisiae deletion strains, locus YOR265W, strain rbl2, hits give low values 0.994 | S. cerevisiae deletion strains, locus YOR270C, strain vph1, hits give low values 1.01 | S. cerevisiae deletion strains, locus YOR290C, strain snf2, hits give low values 0.959 | S. cerevisiae deletion strains, locus YOR316C, strain cot1, hits give low values 1.02 | S. cerevisiae deletion strains, locus YPL051W, strain arl3, hits give low values 1.01 | S. cerevisiae deletion strains, locus YPL055C, strain LGE1, hits give low values 1.03 | S. cerevisiae deletion strains, locus YPL078C, strain atp4, hits give low values 0.961 | S. cerevisiae deletion strains, locus YPL106C, strain sse1, hits give low values 1.02 | S. cerevisiae deletion strains, locus YPL240C, strain hsp82, hits give low values 0.994 | S. cerevisiae deletion strains, locus YPL241C, strain CIN2, hits give low values 1.02 | S. cerevisiae deletion strains, locus YPR119W, strain clb2, hits give low values 1.01 | S. cerevisiae deletion strains, locus YPR141C, strain kar3, hits give low values 1.02 | S. cerevisiae deletion strains, locus YPR163C, strain tif3, hits give low values 1.01 | S. cerevisiae deletion strains, locus YPR167C, strain met16, hits give low values 1.03 | S. cerevisiae deletion strains, strain wtn01, hits give low values 1.03 | S. cerevisiae strains, strain wild type, hits give low values 1.01
